Measured values: PubChem BioAssay AID651717 (Broad Institute, 2012)
In all, about 1,200 compounds went through this assay and about 950 (79%) were called active.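 How the source made its calls: active means signal rises and fitted curve reaches 40% activity at or below the top valid tested dose, in every replicate test; inconclusive means replicate tests give mixed calls; inactive means the rest, including activity in the opposite direction.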 The set was probably picked from earlier hits. These entries were drawn from the full list. Potency and affinity values are given separately.

Assay: Bmi1-luciferase reporter activators in mESC, dose response, esBAF inhibitor project, mouse embryonic stem cells, cherry-pick (AID 651717);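 further: luciferase knocked into Bmi1 locus with EF-1a renilla as cell number control; rising ratio signals esBAF inhibition which derepresses Bmi1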
Conditions: firefly/renilla ratio, 24 h, hits give high values; at 35 µM unless noted

Row | Compound | max activity
1 | COc1ccc(CCC(=O)N/N=C/c2ccc3c(c2)OCO3)cc1 | 7.2% (inactive)
2 | O=C(Nc1cccc(F)c1)Nc1cccc(Cl)c1 | 39.5% [at 16 µM] (inactive)
3 | COc1ccc(NC(=O)Nc2cccc3c2O[C@@H](CN(C)C(=O)Nc2cccc4ccccc24)[C@H](C)CN([C@@H](C)CO)C3=O)cc1 | 22.8% (inactive)
4 | C[C@H]1CN([C@@H](C)CO)C(=O)c2cc(NS(=O)(=O)c3ccc(F)cc3)ccc2O[C@@H]1CN(C)C(=O)Nc1ccc2c(c1)OCO2 | 3.44% [at 4.2 µM] (inactive)
5 | C[C@H]1CCCCO[C@H](CN(C)C(=O)NC2CCCCC2)[C@@H](C)CN([C@@H](C)CO)C(=O)c2cc(NC(=O)Nc3ccc4c(c3)OCO4)ccc2O1 | 10.1% (inactive)
6 | C[C@H](CO)N1C[C@H](C)[C@H](CN(C)C(=O)NC2CCCCC2)OCCCC[C@H](C)Oc2ccc(NC(=O)Nc3ccc4c(c3)OCO4)cc2C1=O | 27% (inactive)
7 | Cc1c(Cl)cccc1N1C(=O)CC(N(O)c2ccccc2)C1=O (stereo not given) | 13.3% (inactive)
8 | Cc1ccc(S(=O)(=O)Nc2cccc3c2O[C@H](CN(C)C(=O)Nc2ccc4c(c2)OCO4)[C@@H](C)CN([C@H](C)CO)C3=O)cc1 | -41% [at 16 µM] (inactive)
9 | O=C(OCc1ccccc1)N1CCC2CC1c1ccc(/C=C/CCCCl)cc12 (stereo not given) | -25.2% [at 16 µM] (inactive)
10 | C[C@@H]1CN([C@@H](C)CO)C(=O)c2cccc(NC(=O)Nc3ccccc3)c2O[C@H]1CN(C)C(=O)Nc1ccc2c(c1)OCO2 | -14.4% (inactive)
11 | C[C@H]1CN([C@@H](C)CO)C(=O)c2cccc(NC(=O)Nc3ccccc3)c2O[C@@H]1CN(C)C(=O)Nc1ccc2c(c1)OCO2 | -6.52% (inactive)
12 | Cc1ccc(S(=O)(=O)Nc2cccc3c2O[C@@H](CN(C)C(=O)Nc2ccc4c(c2)OCO4)[C@H](C)CN([C@@H](C)CO)C3=O)cc1 | -16.1% (inactive)
13 | CO[C@@H]1CN(C)C(=O)c2ccc(NC(=O)Nc3cccc(F)c3)cc2OC[C@@H](C)N(C(=O)Nc2c(C)noc2C)C[C@H]1C | 7.7% [at 0.56 µM] (inactive)
14 | C[C@@H]1CN([C@H](C)CO)C(=O)c2cccc(NC(=O)Nc3ccc4c(c3)OCO4)c2O[C@H]1CN(C)Cc1ccccc1 | 36.6% [at 0.26 µM] (inactive)
15 | O=C(NCc1cccs1)c1cc2c(s1)-c1ccccc1OC2 | 20.6% [at 8 µM] (inactive)
16 | CCCOc1c(Br)cc(C2C3=C(CCCC3=O)N(CC)C3=C2C(=O)CCC3)cc1OC | -53.8% [at 16 µM] (inactive)
17 | Cc1ccc(CN2CN(S(=O)(=O)c3cccs3)c3nc4ccccc4nc32)cc1 | -38.8% (inactive)
18 | O=C(O)c1ccc(NCc2cccnc2)cc1 | 12.2% (inactive)
19 | C[C@@H]1CN([C@@H](C)CO)C(=O)c2c(c3ccccc3n2C)-c2ccccc2CO[C@@H]1CN(C)C(=O)Nc1ccc2c(c1)OCO2 | -11.1% (inactive)
20 | C[C@@H]1CCCCO[C@@H](CN(C)S(=O)(=O)c2cn(C)cn2)[C@@H](C)CN([C@@H](C)CO)C(=O)c2cc(NC(=O)Nc3ccc4c(c3)OCO4)ccc2O1 | 3.24% [at 30 µM] (inactive)

Row | Compound | max activity
21 | CC1CCN(c2ccc(C(=O)NCc3cccs3)cn2)CC1 | 20.2% [at 8 µM] (inactive)
22 | COc1ccc(CN2C[C@@H](C)[C@H](OC)CN(C)C(=O)c3ccc(NC(=O)c4nc5ccccc5s4)cc3OC[C@H]2C)cc1 | 13.2% [at 3.8 µM] (inactive)
23 | COc1ccc(N(CCC(=O)NCCc2ccccc2)S(=O)(=O)c2ccc(C)cc2C)cc1 | 24.7% [at 8 µM] (inactive)
24 | Cc1ccc(CNC(=O)c2cccc3c2C(=O)c2ccc(N4CCC(C)CC4)cc2S3(=O)=O)cc1 | -5.88% [at 0.5 µM] (inactive)
25 | C[C@@H]1CN([C@@H](C)CO)C(=O)c2cccc(NC(=O)Nc3ccc4c(c3)OCO4)c2O[C@H]1CN(C)Cc1ccc(Cl)c(Cl)c1 | -35% [at 18 µM] (inactive)
26 | O=C(NCc1cccs1)Nc1cccc(Cl)c1 | -20.3% (inactive)
27 | C/C(=N\NC(=O)c1ccc(Cn2cc(Br)cn2)o1)c1ccc(NC(=O)c2ccoc2C)cc1 | 18.3% [at 16 µM] (inactive)
28 | Cc1cccc(-c2nnc(-c3cccc(NC(=O)Cc4cccs4)c3)o2)c1 | 34.9% (inactive)
29 | Cc1ccc(S(=O)(=O)Nc2cccc(-c3ccc(N4CCCCCC4)nn3)c2)c(C)c1 | 27.4% [at 4.2 µM] (inactive)
30 | Cc1ccc(S(=O)(=O)Nc2cccc(-c3ccc(N4CCCCCC4)nn3)c2)cc1 | 29.4% [at 4.2 µM] (inactive)
31 | C[C@@H]1CN([C@@H](C)CO)S(=O)(=O)c2ccc(-c3ccc(F)cc3)cc2O[C@H]1CN(C)C(=O)C1CC1 | -26.9% (inactive)
32 | C[C@H]1CCCCO[C@H](CN(C)C(=O)Nc2ccc(F)cc2)[C@@H](C)CN([C@@H](C)CO)C(=O)c2cc(NC(=O)Nc3ccc4c(c3)OCO4)ccc2O1 | -13.8% [at 8 µM] (inactive)
33 | C[C@H]1CCCCO[C@@H](CN(C)Cc2ccncc2)[C@@H](C)CN([C@@H](C)CO)C(=O)c2cc(NC(=O)Nc3ccc4c(c3)OCO4)ccc2O1 | -19.5% (inactive)
34 | C[C@H](CO)N1C[C@H](C)[C@@H](CN(C)Cc2ccc(-c3ccccc3)cc2)Oc2c(NC(=O)Nc3ccc4c(c3)OCO4)cccc2C1=O | -20.6% (inactive)
35 | C[C@H](CO)N1C[C@H](C)[C@H](CN(C)Cc2ccncc2)OCCCC[C@H](C)Oc2ccc(NC(=O)Nc3ccc4c(c3)OCO4)cc2C1=O | -10.9% (inactive)
36 | C[C@@H]1CCCCO[C@@H](CN(C)Cc2ccncc2)[C@@H](C)CN([C@@H](C)CO)C(=O)c2cc(NC(=O)Nc3ccc4c(c3)OCO4)ccc2O1 | 11% (inactive)
37 | CCc1c(C(=O)Nc2ccc(C)c(C)c2)[nH]c(C)c1C(C)=O | 13.1% [at 4.2 µM] (inactive)
38 | O=C(CNc1ccc(Br)cc1)c1ccc(Br)s1 | 12.9% [at 4.2 µM] (inactive)
39 | COc1ccc2oc(C(=O)OCC(=O)Nc3ccc(C)c(S(=O)(=O)N4CCOCC4)c3)c(C)c2c1 | 34.7% (inactive)
40 | C[C@H](CO)N1C[C@H](C)[C@@H](CN(C)C(=O)Nc2ccc(F)cc2)OCCCC[C@H](C)Oc2ccc(NC(=O)Nc3ccc4c(c3)OCO4)cc2C1=O | 15.2% [at 8 µM] (inactive)

Row | Compound | max activity
41 | Cc1ccc(-n2nc(C(=O)c3ccccc3)n3c(=O)cc(-c4ccccc4)nc23)cc1 | 5.74% [at 16 µM] (inactive)
42 | CC(C)c1ccc(NC(=O)C(c2ccccc2)N2CC(=O)Nc3ccccc32)cc1 (stereo not given) | 10.6% (inactive)
43 | Cc1ccc(C(=O)Nc2nc(=O)n(C(=O)c3ccccc3C)s2)cc1 | 38.3% [at 16 µM] (inactive)
44 | C[C@H](CO)N1C[C@H](C)[C@@H](CN(C)C(=O)Nc2ccc3c(c2)OCO3)OCCCC[C@H](C)Oc2ccc(NC(=O)Nc3ccc4c(c3)OCO4)cc2C1=O | 12.8% (inactive)
45 | C[C@@H]1CCCCO[C@@H](CN(C)C(=O)Nc2ccc3c(c2)OCO3)[C@H](C)CN([C@H](C)CO)C(=O)c2cc(NC(=O)Nc3ccc4c(c3)OCO4)ccc2O1 | 17.2% [at 16 µM] (inactive)
46 | C[C@@H]1CN([C@@H](C)CO)C(=O)c2cc(NC(=O)Nc3ccc4c(c3)OCO4)ccc2O[C@H]1CN(C)C(=O)Nc1ccc(C(F)(F)F)cc1 | -14.9% (inactive)
47 | C[C@@H]1CN([C@@H](C)CO)C(=O)c2cc(NC(=O)Nc3ccc4c(c3)OCO4)ccc2O[C@@H](C)CCCCO[C@@H]1CN(C)C(=O)Nc1ccc2c(c1)OCO2 | 18.2% (inactive)
48 | O=C(CCCc1ccccc1)Nc1ccccc1C(F)(F)F | 21.6% (inactive)
49 | C[C@@H]1CN([C@@H](C)CO)C(=O)c2cc(NC(=O)Nc3ccc4c(c3)OCO4)ccc2O[C@@H](C)CCCCO[C@H]1CN(C)C(=O)Nc1ccccc1 | 33.3% (inactive)
50 | C[C@@H]1CCCCO[C@H](CN(C)C(=O)Nc2ccc(F)cc2)[C@H](C)CN([C@@H](C)CO)C(=O)c2cc(NC(=O)Nc3ccc4c(c3)OCO4)ccc2O1 | 7.08% [at 1 µM] (inactive)
51 | O=S(=O)(c1cccs1)N1CN(Cc2ccc(Cl)cc2)c2nc3ccccc3nc21 | -33.7% (inactive)
52 | COc1ccc(-c2nn(-c3ccccc3)cc2/C=C(\CC(=O)O)c2nc3ccccc3s2)cc1OC | 26.9% (inactive)
53 | C[C@@H]1CCCCO[C@@H](CN(C)S(=O)(=O)c2cn(C)cn2)[C@H](C)CN([C@H](C)CO)C(=O)c2cc(NC(=O)Nc3ccc4c(c3)OCO4)ccc2O1 | -9.02% [at 2.1 µM] (inactive)
54 | CN(c1ccc(O)cc1)S(=O)(=O)c1ccc2ccccc2c1 | 14.3% [at 8 µM] (inactive)
55 | CCCN(Cc1ccc(C)cc1)C(=O)c1ccc(CNS(=O)(=O)c2ccc(C(C)=O)cc2)cc1 | 33.1% [at 16 µM] (inactive)
56 | COc1cccc(CN(C(=O)c2cc3ccccc3oc2=O)C2CC2)c1 | 35% [at 8 µM] (inactive)
57 | O=C1NC[C@H](c2ccccc2)OC(=O)[C@@H](Cc2ccc(F)cc2)C/C=C\C[C@H]1CC(=O)N(CCO)Cc1ccccc1 | 25.5% (inactive)
58 | COC(=O)c1ccc2c(=O)n(CC3CCCO3)c(SCC(=O)Nc3ccccc3Cl)nc2c1 (stereo not given) | 24.8% [at 8 µM] (inactive)
59 | C[C@@H]1CCCCO[C@@H](CN(C)C(=O)Nc2cccc3ccccc23)[C@H](C)CN([C@H](C)CO)C(=O)c2cc(NC(=O)C3CCCCC3)ccc2O1 | 28.2% [at 16 µM] (inactive)
60 | COc1ccc(CNC(=O)N(C)C[C@@H]2OCc3ccccc3-c3c(n(C)c4ccccc34)C(=O)N([C@H](C)CO)C[C@@H]2C)cc1 | -26.4% [at 30 µM] (inactive)
